KDM5B inhibitor – KDM5B demethylase inhibition; Q9UGL1; KDM5B demethylase, FDH-coupled NADH fluorescence (FDH is formaldehyde dehydrogenase); Potency, µM (series often up to 57.7 µM), usual class: inhibitors; hit rate 2.6% among 220,000; active = well fitted inhibition curve with a large enough effect; note: 0% is about no effect; nearly all actives have a fitted effect of over 70% in size
Target sequence (Q9UGL1 whole entry, looked up): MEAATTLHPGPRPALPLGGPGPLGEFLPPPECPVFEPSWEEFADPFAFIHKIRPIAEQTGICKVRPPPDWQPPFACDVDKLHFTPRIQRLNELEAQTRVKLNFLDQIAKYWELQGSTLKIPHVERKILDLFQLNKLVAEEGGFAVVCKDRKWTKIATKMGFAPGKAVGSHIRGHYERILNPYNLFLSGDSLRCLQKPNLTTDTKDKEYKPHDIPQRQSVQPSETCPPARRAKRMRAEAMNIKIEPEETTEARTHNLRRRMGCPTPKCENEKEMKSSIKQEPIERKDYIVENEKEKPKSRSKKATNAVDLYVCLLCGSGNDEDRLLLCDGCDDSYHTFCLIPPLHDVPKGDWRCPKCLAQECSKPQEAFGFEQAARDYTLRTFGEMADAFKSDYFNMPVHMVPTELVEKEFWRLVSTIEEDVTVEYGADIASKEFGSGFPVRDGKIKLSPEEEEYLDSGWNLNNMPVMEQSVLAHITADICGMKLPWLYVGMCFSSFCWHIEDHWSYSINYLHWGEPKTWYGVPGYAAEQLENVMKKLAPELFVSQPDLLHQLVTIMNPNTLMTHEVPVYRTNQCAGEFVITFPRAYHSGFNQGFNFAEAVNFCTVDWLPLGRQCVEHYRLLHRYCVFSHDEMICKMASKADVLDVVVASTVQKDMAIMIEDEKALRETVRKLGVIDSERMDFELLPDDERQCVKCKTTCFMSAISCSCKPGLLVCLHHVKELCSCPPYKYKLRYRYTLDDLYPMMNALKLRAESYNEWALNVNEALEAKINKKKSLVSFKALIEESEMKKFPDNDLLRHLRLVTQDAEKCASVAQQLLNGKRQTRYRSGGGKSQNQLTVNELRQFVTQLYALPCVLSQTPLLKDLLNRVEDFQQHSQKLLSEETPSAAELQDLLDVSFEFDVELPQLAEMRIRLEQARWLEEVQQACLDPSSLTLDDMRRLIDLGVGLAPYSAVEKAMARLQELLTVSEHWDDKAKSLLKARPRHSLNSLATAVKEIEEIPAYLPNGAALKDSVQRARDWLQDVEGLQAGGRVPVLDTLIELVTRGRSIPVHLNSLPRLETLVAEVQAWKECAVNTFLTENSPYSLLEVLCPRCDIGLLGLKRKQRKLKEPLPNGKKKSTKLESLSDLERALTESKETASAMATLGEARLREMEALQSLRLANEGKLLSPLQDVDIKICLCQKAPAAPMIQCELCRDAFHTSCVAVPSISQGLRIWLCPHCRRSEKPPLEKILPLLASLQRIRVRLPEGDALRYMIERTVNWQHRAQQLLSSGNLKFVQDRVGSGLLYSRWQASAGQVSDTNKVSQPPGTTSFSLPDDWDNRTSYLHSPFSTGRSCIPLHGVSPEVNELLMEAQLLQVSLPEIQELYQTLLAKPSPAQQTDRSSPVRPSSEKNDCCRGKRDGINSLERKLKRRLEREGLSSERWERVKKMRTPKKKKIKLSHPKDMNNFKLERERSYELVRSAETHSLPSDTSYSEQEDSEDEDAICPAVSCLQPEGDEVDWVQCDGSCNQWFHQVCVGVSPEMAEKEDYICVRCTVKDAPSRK
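Inhibition is measured as reduced NADH fluorescence generation from FDH coupling to formaldehyde release. Truncated KDM5BΔAP at 200 nM final acts on H3K4me3 peptide (12.5 µM in substrate mix) in pH 7.5 HEPES buffer with Tween-20, 30 min, room temperature.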
* marks the source's active call; other numbers are inactive results; i = inactive. Only a selection was taken, and hits are over-represented in it overall. Potency is the fitted concentration of half-maximal effect.

SMILES | KDM5B inhibitor
COc1ccccc1CCc1nc(C2CC(=O)N(c3ccc(F)c(Cl)c3)C2)no1 (stereo not given) | i
CN(Cc1ccccc1)C(=O)C[C@@H]1c2nc(NC(=O)c3ccc(F)cc3)sc2C[C@@H]2[C@](C)(CO)[C@H](O)CC[C@]21C | 35µM*
Cc1cc(NS(=O)(=O)c2ccc(NC(=O)c3oc4ccccc4c3C)cc2)nc(C)n1 | i
CCc1ccc(CN2CCC(Oc3ccc(C(=O)NCCOC)cc3Cl)CC2)o1 | i
Cc1nc2c(=O)oc3ccccc3c2nc1C | i
FC(F)Oc1ccc(NC(=S)NCCc2ccccc2)cc1 | i
O=C1NCCCCCCN(S(=O)(=O)Cc2ccccc2F)[C@H]2CCC[C@@H]12 | i
O=C(CN(C1CCCCC1)S(=O)(=O)c1ccc(Br)cc1)N1CCCCCC1 | i
COc1ccc(C(=O)NCc2nnc3ccc(-c4ccc(C)cc4)nn23)c(C)c1 | 28µM*
CC(=O)Nc1cccc(-c2cn(C)c(=O)n3cc(CN4CCNC(=O)C4)nc23)c1 | i
Cc1cc(S(=O)(=O)Nc2cccc(-c3ccc(N4CCOCC4)nn3)c2)c(C)cc1Cl | i
CC1(C(=O)N2CCCC2)CCCc2cnc(Nc3cccnc3)nc21 (stereo not given) | i
Cc1cccc(C(=O)NCCC(=O)NCc2ccccc2F)c1 | i
COCC(=O)NC1CCC12CCN(Cc1cccc(C)c1)CC2 (stereo not given) | i
CC(C)CN(C)C(=O)c1cc(-c2cnn(C(C)C)c2)nc2cc(F)ccc12 | 28µM*
CCN1CCN(C(=O)c2cccs2)CC1 | i
CS(=O)Cc1cccc(C(=O)NC2CCCCC2)c1 (stereo not given) | i
COC(=O)c1ccc(-c2ccc(C(=O)O)cc2)cc1 | i
CCc1nc2nccc(-c3ccc(Br)cc3)n2n1 | 16µM*
Cc1ccccc1-c1nc2cnccn2c1NCCC(=O)N(C)Cc1ccccc1 | 28µM*
CCC(=O)N1CCCN(S(C)(=O)=O)c2ccccc21 | i
COC(=O)COc1cccn2c(=O)c(-c3cc(C)n(-c4ccc(Cl)c(Cl)c4)n3)c(C)nc12 | 28µM*
NC(=O)c1cccc(-c2ncc3c(n2)OCCN(Cc2ccc(F)cc2F)C3=O)c1 | i
C[S+](=O)([O-])c1cccc(Nc2n[nH]c(C(O)c3ccccc3)n2)c1 (stereo not given) | i
CC(C)(C)c1ccc2cc(C(=O)N3CCCC3)[nH]c2c1 | i
SMILES | KDM5B inhibitor
CN(CC(=O)N1CCCC1)c1nc(-c2ccccc2)nc2ccccc12 | i
CCn1c(CO)nnc1C1CC(NC(=O)Cn2cnc3ccccc3c2=O)C1 (stereo not given) | i
O=C(NC1CC1)c1cc(Br)cn2ccnc12 | 40µM*
COc1cc(CCC(=O)OCC(=O)c2ccc(Cl)cc2)cc(OC)c1OC | i
Cc1ccc(-c2nc(CNC(=O)[C@@H](N)[C@@H](C)O)[nH]c2-c2ccccn2)cc1 | i
COC(=O)c1ccccc1NC(=O)N1CCC[C@@H](O)[C@H](NC(=O)c2ccc(OCCN3CCCC3)cc2)C1 | i
COc1ccc(-c2ccc3nnc(CNC(=O)c4cccc(NC(C)=O)c4)n3n2)cc1 | 28µM*
COc1ccc(C(=O)N2CC(=O)N(c3ccc(C)cc3)CC2C)c(OC)n1 (stereo not given) | i
COc1ccc(-c2nc3c(c(=O)[nH]2)CCN(C(=O)Nc2ccc4c(c2)CCC4)C3)cc1 | i
CS(=O)(=O)c1ccc2nc(NC(=O)CSCc3ccccc3)sc2c1 | i
Cc1c(C(=O)N2CCOC(C)C2)cnn1-c1ccccc1F (stereo not given) | i
COc1ccc(-c2cc(N3CCCC(NC(=O)c4cc(OC)cc(OC)c4)C3)n[nH]2)cc1 (stereo not given) | i
Cc1ccccc1OCC(=O)OCC(=O)c1ccc(Cl)cc1 | i
Cc1ccc(S(=O)(=O)Nc2ccccc2C(=O)NCc2cccnc2)cc1 | i
CCOc1cc(C=O)cc(Cl)c1OC | i
Cc1ccc(CN2CCC(c3nn(C)c(=O)n3Cc3ccccc3)CC2)o1 | i
O=C(Cc1c(F)cccc1Cl)N[C@@H]1CCOC[C@H]1OCCO | i
Cc1noc(-c2ccn3c(CNC(=O)COc4ccccc4)nnc3c2)n1 | 13µM*
CC(N)c1cccc(NS(C)(=O)=O)c1 (stereo not given) | i
C=CCn1c(C)cc(C(=O)Cn2c(=O)c3c(ncn3CC)n(Cc3ccccc3)c2=O)c1C | i
CCn1nc(CC(C)C)cc1C(=O)N1C[C@@H](NC(C)=O)[C@H](C(C)C)C1 | 35µM*
COc1ccc(C(=O)CCl)cc1Br | i
CC(C)C(=O)NC1CCN(c2cn[nH]c(=O)c2)CC1 | i
OCC1CNCCC12CCN(Cc1ccc3ccccc3c1)CC2 (stereo not given) | i
O=c1oc2ccc(Cl)cc2cc1-c1csc(Nc2cccc(F)c2)n1 | i
SMILES | KDM5B inhibitor
O=C(O)c1cccc(-c2cc(C(F)(F)F)ccc2Cl)c1 | i
COc1ccc(-c2onc(C)c2C(=O)N[C@@H](C)c2ccc(OC)cc2)cc1 | i
O=C(CSc1ncnc2ccccc12)Nc1ccc(F)c(F)c1 | i
CCCc1ccc(S(=O)(=O)N2CCN(Cc3nc4ccccc4o3)CC2)cc1 | i
O=C(Cc1ccc(F)cc1)N1CCC2(CC1)CC(=O)N(c1ccccc1)c1ccccc1O2 | i
O=C(NCCc1ccccc1)c1cncc(Br)c1 | i
COC(=O)c1ccc(COc2ccc3c(=O)c(-c4ccccc4OC)c(C)oc3c2)cc1 | i
CC(=O)c1ccccc1NC(=O)Cn1cnc2cc(Cl)ccc2c1=O | i
NC(=O)c1ccc(C(=O)OCc2nc3ccccc3o2)cc1 | i
Cn1nc2n(c1=O)CCN(Cc1ccc3c(c1)CCO3)CC2 | i
CCOc1ccc(NC(=O)Nc2ccc(F)c(-c3nnc(-c4ccccc4)o3)c2)cc1 | i
O=C(Nc1ccnn1C1CCN(C(=O)CCCc2ccccc2)CC1)c1cccc(F)c1 | i
O=C(NCc1ccncc1)C1Cn2cccc2C(=O)N1Cc1ccccc1 (stereo not given) | i
O=C(c1ccsc1)N1CCCC(c2noc(COc3ccccc3F)n2)C1 (stereo not given) | i
O=C(C1COc2ccccc2O1)N1CCc2onc(-c3cccc(F)c3)c2C1 (stereo not given) | i
O=C(NC1CCS(=O)(=O)C1)c1cc2sccc2n1Cc1ccc(Cl)cc1 (stereo not given) | i
CCc1ccc(OC(=O)c2ccccc2I)cc1 | i
COc1cccc(Nc2ccc3c(n2)C(C)(C(=O)NCCc2cnc[nH]2)CN(C)C3)c1 (stereo not given) | 40µM*
O=C(c1ccncc1)N1CCC(c2nnc3n2CCNC3)CC1 | 35µM*
O=C1COc2ccc(C(=O)COC(=O)c3nn(-c4ccccc4)c(=O)c4ccccc34)cc2N1 | i
COC(=O)c1ccc(OCC(=O)c2ccc3c(c2)CCO3)c(OC)c1 | i
C[C@@H]1CN(C(=O)c2cnc3c(O)cccn3c2=O)CC[C@@]1(O)C1CCC1 | 32µM*
O=C1COCCN1C1CCN(S(=O)(=O)c2cccc(C(F)(F)F)c2)CC1 | i
